# Experimental data reported in PubChem BioAssay (NCATS).
# A number with no mark means an inactive call. Records with an inconclusive call do not appear. Where a call stands in place of a potency, no number is given. Activity calls are given as the source filed them. Unless noted, calls follow the shape of the dose curve; as a rule, active = well fitted curve in the direction sought with a large enough effect; inconclusive = small, poorly fitted or top-dose-only effect, or another doubt; inactive = no such curve, though single readings can be large; an effect the other way counts as inactive or inconclusive.
# Tests used:
# [1] = qHTS for differential inhibitors of proliferation of Plasmodium falciparum line D10 (AID 1877); details: series mostly up to 28.7 µM;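 also: potency is read from the fitted curve at half-maximal effect; parasites grown with compound for 72 h before DNA staining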
# [2] = target: DNA dC->dU-editing enzyme APOBEC-3G (Homo sapiens) (UniProt Q9HC16); assay: qHTS for inhibitors of Vif-A3G interactions: Validation (AID 588379); details: Vif-A3G protein interaction assay; series mostly up to 46.1 µM
# Summary of the method: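 HeLa cells stably expressing Vif and A3G-eYFP, 700 cells/well, incubated overnight at 37 deg C, then exposed to compound overnight at 37 deg C. Inhibition of Vif-mediated degradation read as increased yellow fluorescence (Ex 488/Em 500-530) by laser-scanning cytometry.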
# [3] = qHTS Assay for Identification of Small Molecule Antagonists for Thrombopoietin (TPO) Signaling Pathway (AID 918); details: TPO-dependent cell signaling reporter, antagonist mode; also: potency is read from the fitted curve at half-maximal effect; nearly all actives have a fitted effect of over 60% in size
# Summary of the method: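 Murine Ba/F3 cells expressing human TPO receptor and a Glycoprotein IIb promoter-luciferase reporter, IL-3-starved overnight, treated with compound plus TPO at EC50 (26 pM final). After 24 h at 37 C, luminescence read to detect inhibitors.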
# [4] = High Content Imaging Cell-Based qHTS for Inhibitors of the mTORC1 Signaling Pathway in MEF (Tsc2-/-, p53-/-) Cells (AID 2666); details: series mostly up to 38.3 µM;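 also: percent of cells scored positive for phospho-rpS6 Ser235/236 immunostaining by imaging; potency is read from the fitted curve at half-maximal effect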
# Summary of the method: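 Cells were plated, dosed with compound after 24 hrs, and incubated another 24 hrs at 37 degree Celsius. Fixed cells were immunostained for phospho-rpS6 Ser235/236 and counterstained, and the normalized signal was scored as % active cells against rapamycin and DMSO controls.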
# [5] = High Content Imaging Cell-Based qHTS for Inhibitors of the mTORC1 Signaling Pathway in MEF Cells (AID 2667); details: series mostly up to 38.3 µM; also: potency is read from the fitted curve at half-maximal effect
# Summary of the method: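 Immunofluorescence for rpS6 phosphorylation in MEFs of Tsc2-/-, p53-/- background rescued with WT Tsc2. Compound exposure lasted 24 hrs. Inhibition was scored against rapamycin-treated control wells.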
# [6] = Cytometry Cell-Based qHTS for Inhibitors of the mTORC1 Signaling Pathway in MEF cells (AID 2668); details: mTORC1 pathway readout; series mostly up to 38.3 µM; also: potency is read from the fitted curve at half-maximal effect
# Summary of the method: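 Read-out: phospho-rpS6 Ser235/236 immunofluorescence normalized to propidium iodide intensity, scored as % active cells against a rapamycin (7.5 nM) threshold. Cells: Tsc2-/-, p53-/- MEFs stably expressing WT Tsc2, compound-treated 24 hrs at 37 degree Celsius.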
# [7] = target: M-phase phosphoprotein 8 (Homo sapiens) (UniProt Q99549); assay: qHTS Validation Assay for Inhibitors for MPP8 Chromodomain Interactions with Methylated Histone Tails (AID 488949); details: AlphaScreen MPP8 binding to H3K9me3 peptide; series mostly up to 114 µM;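 also: AlphaScreen signal from MPP8 chromodomain bound to biotinylated H3K9me3 peptide; top concentration of the series differs between compounds; nearly all actives have a fitted effect of over 55% in size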
# Summary of the method: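 AlphaScreen read-out: streptavidin donor and nickel chelate acceptor beads (final 10 ug/mL), 30 min in the dark at RT. Complex of 50 nM MPP8 and 50 nM b-H3(1-18)K9me3 peptide had been exposed to compounds for 30 min beforehand.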
# [8] = qHTS for compounds that reverse cellular toxicity of Amyloid beta (A-beta) peptide in yeast: LOPAC Validation Assay (AID 720559); details: yeast expressing A-beta; series mostly up to 46.1 µM
# Summary of the method: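 OD600 growth readout after 48 hr at 30 C; A-beta-toxic yeast plus pinned compounds in medium. Normalization: DMSO = negative, equimolar FeCl3 + clioquinol = positive.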
# [9] = target: ATPase family AAA domain-containing protein 5 (Homo sapiens) (UniProt Q96QE3); assay: Validation screen for small molecules that inhibit ELG1-dependent DNA repair in human embryonic kidney (HEK293T) cells expressing luciferase-tagged ELG1 (AID 493107); details: HEK293T ELG1-luciferase level, luminescence, 5-fluorouridine co-treatment, 16 h; series mostly up to 46.1 µM; also: potency is read from the fitted curve at half-maximal effect; nearly all actives have a fitted effect of over 70% in size
# Summary of the method: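 HEK293T cells expressing luciferase-tagged ELG1, 2,000 per well, treated with 5-fluorouridine plus compound for 16 h at 37 C. ONE-Glo luminescence after 30 min at room temperature reports ELG1 reporter level.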
# [10] = target: Arylsulfatase A (Homo sapiens) (UniProt P15289); assay: qHTS screen for enhancers of Arylsulfatase A (ASA1): LOPAC Validation Assay (AID 720538); details: ASA enzyme activity, LOPAC qHTS enhancer assay; series mostly up to 57.5 µM
# Summary of the method: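 Read-out: fluorescence at Ex=525/Em=598 nm after 1N NaOH final stop. Patient fibroblasts carrying ASA-I179S had 48h compound exposure, then 14h room-temperature pNCS hydrolysis (0.5mM final) in lysis buffer. Signal increase = enhanced activity.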
# [11] = target: Phospholipid hydroperoxide glutathione peroxidase GPX4 (Homo sapiens) (UniProt P36969); assay: Primary qHTS Assay for Inhibitors of Recombinant Selenoprotein Glutathione Peroxidase 4 (GPX4) (AID 1845192); details: recombinant GPX4, GR-coupled NADPH fluorescence, 15 min; series mostly up to 50 µM; also: nearly all actives have a fitted effect of over 65% in size
# Summary of the method: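 NADPH consumption, followed by fluorescence at 340/450 nm between 0 and 15 min, reports GPX4 activity via coupled glutathione reductase (100 nM). Enzyme 200 nM was pre-exposed to compound 30 min; 0.5 mM cumene hydroperoxide and 1 mM GSH served as substrates.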
# [12] = target: Guanine nucleotide-binding protein G(i) subunit alpha-1 (Homo sapiens) (UniProt P63096); assay: qHTS Assay for Inhibitors of RGS12 GoLoco Motif Activity (Green Fluorophore) (AID 879); details: Galphai1/FITC-RGS12 GoLoco peptide, fluorescence polarization; series mostly up to 57.1 µM;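 also: negative values mean loss of peptide binding seen as reduced polarization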
# Summary of the method: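 Fluorescence polarization assay: 50 nM Gαi1 with 10 nM FITC-labeled RGS12 GoLoco peptide in 10 mM Tris pH 7.5, 150 mM NaCl, 0.1 mM GDP, 0.05% NP40, 10 min at room temperature with compound.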
# [13] = qHTS Assay for Identification of Small Molecule Antagonists for NFkB Signaling Pathway (AID 895; active = well fitted inhibition curve with a large enough effect in the signal ratio, with a control signal flat, not every such curve was filed as active; the % refers to the signal ratio); details: NFkB beta-lactamase reporter cells, FRET ratio 460/530; series mostly up to 38.3 µM
# Summary of the method: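 Beta-lactamase reporter read-out (460 and 530 nm emission ratio, 405 nm excitation, 2 hrs substrate loading RT) after 5 hr stimulation with 10 pM TNF alpha in compound-treated NFkB-bla ME-180 cells in low-serum medium.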
# [14] = target: Luciferin 4-monooxygenase (Photinus pyralis) (UniProt P08659); assay: Biochemical firefly luciferase enzyme assay for NPC (AID 624030);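 also: purified P. pyralis luciferase at 10 nM with luciferin and ATP substrate; nearly all actives have a fitted effect of over 70% in size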; details: purified P. pyralis luciferase, luminescence, 5 min; series mostly up to 58.6 µM
# Summary of the method: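 Direct inhibition of firefly luciferase enzyme (10 nM final, 50 mM Tris Acetate) assessed by luminescence within 5 minutes. Percent activity scaled between DMSO and PTC124 positive control, with concentration-effect curves classified by fit quality and response.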
# [15] = S16 Schwann cell PMP22 intronic element beta-lactamase assay (AID 624044; calls by dose curve; also: nearly all actives have a fitted effect of over 15% in size); details: S16 rat Schwann cells, PMP22 element beta-lactamase FRET, 24 h; ratio activity, negative = inhibition: at 38.3 µM (top of the series) unless noted
# Summary of the method: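 Rat S16 Schwann cells with beta-Lac driven by a PMP22 intronic element, compound-treated 24 h at 37 °C. LiveBLAzer FRET B/G read: 460 nm normalized to potassium clavulanate vs DMSO; 535 nm FRET as viability; concentration-effect curves classified.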
# 7G8 = assay: qHTS profiling for inhibitors of Plasmodium falciparum proliferation (AID 504749); also: nearly all actives have a fitted effect of over 60% in size; details: P. falciparum in erythrocytes, SYBR Green DNA, 72 h; series mostly up to 12.8 µM
# Summary of the method: (§1)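 Infected RBCs, 0.3% parasitemia/2.5% Hct final; cpd 72 h, 37 C, 5% CO2; lysis buffer with saponin/triton/SYBR Green I, o/n RT dark; FI 485/535; norm. to artemisinin (0.29 uM) and DMSO.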
# ICS = assay: as above; details: P. falciparum in erythrocytes, SYBR Green DNA, 72 h; series mostly up to 28.7 µM
# Summary of the method: as §1
# W2 = assay: as above; details: P. falciparum in erythrocytes, SYBR Green DNA, 72 h; series mostly up to 12.8 µM
# Summary of the method: as §1
# [16] = qHTS Assay for Identification of Small Molecule Agonists for Hypoxia Response Element Signaling Pathway (AID 914; active = well fitted activation curve with a large enough effect in the signal ratio, with a control signal flat, not every such curve was filed as active; the % refers to the signal ratio); details: ME-180 (cervical carcinoma) HRE-bla reporter, beta-lactamase ratio, CoCl2, 17 h; activation: stronger effect = higher value
# Summary of the method: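 HRE-bla ME-180 cells with beta-lactamase reporter under hypoxia response element, compounds with EC50 CoCl2 for 17 hours at 37 C. CCF4 substrate, 460nm/530nm emission ratio gave %Activity; AC50 from titration series.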
# [17] = target: Ubiquitin carboxyl-terminal hydrolase 1 (Homo sapiens) (UniProt O94782); assay: Inhibitors of USP1/UAF1: Pilot qHTS (AID 504865); details: purified USP1/UAF1, Ub-rhodamine cleavage fluorescence; series mostly up to 114 µM;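 also: rhodamine fluorescence freed from ubiquitin-rhodamine substrate followed over time; top concentration of the series differs between compounds; nearly all actives have a fitted effect of over 35% in size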
# Summary of the method: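 1nM USP1/UAF1 + cpd, 15 min RT; start w/ Ub-Rho 150nM final; kinetic FL 480/540 nm, 6 reads q60 s. Buffer 50mM HEPES pH 7.8, 0.5mM EDTA, 1mM TCEP, 0.01% Tween-20, 0.1 mg/ml BSA.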
# Ubiquitin carboxyl-terminal hydrolase 1 (Homo sapiens), sequence (O94782 whole entry, looked up): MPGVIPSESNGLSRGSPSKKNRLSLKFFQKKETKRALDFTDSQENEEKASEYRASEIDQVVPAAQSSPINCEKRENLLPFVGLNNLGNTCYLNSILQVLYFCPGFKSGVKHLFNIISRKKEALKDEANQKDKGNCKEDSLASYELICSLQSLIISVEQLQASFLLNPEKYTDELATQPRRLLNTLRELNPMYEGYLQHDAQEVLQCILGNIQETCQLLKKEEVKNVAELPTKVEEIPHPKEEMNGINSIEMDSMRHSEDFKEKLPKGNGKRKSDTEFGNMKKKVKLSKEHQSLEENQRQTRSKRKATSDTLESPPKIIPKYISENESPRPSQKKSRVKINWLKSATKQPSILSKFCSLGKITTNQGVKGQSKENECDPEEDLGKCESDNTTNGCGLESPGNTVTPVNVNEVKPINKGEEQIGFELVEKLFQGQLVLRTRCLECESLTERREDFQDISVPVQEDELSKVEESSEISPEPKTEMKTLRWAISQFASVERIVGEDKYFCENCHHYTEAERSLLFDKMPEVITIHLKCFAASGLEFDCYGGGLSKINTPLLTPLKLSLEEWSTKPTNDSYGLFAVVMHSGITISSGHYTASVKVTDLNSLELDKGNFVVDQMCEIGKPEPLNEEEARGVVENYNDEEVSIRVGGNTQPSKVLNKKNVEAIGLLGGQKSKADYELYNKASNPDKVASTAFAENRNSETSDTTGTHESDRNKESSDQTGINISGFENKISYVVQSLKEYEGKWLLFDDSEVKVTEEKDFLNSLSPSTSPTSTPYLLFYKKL
# Luciferin 4-monooxygenase (Photinus pyralis), sequence (P08659 whole entry, looked up): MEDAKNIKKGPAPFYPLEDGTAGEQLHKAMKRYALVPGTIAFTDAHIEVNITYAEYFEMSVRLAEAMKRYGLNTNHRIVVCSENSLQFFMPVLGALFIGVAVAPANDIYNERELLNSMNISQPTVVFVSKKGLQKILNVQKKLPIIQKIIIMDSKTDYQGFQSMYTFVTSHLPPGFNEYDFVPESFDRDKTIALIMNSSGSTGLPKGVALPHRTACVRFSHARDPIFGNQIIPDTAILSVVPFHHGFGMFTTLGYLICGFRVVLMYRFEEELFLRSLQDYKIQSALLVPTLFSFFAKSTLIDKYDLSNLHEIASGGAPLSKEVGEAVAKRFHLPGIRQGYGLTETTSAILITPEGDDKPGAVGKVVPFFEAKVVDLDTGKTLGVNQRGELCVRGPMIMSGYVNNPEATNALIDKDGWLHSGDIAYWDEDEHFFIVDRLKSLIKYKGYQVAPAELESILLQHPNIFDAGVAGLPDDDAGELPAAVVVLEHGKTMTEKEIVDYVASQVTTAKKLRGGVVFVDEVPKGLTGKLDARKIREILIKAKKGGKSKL
# ATPase family AAA domain-containing protein 5 (Homo sapiens), sequence (Q96QE3 whole entry, looked up, the tested form may be a part): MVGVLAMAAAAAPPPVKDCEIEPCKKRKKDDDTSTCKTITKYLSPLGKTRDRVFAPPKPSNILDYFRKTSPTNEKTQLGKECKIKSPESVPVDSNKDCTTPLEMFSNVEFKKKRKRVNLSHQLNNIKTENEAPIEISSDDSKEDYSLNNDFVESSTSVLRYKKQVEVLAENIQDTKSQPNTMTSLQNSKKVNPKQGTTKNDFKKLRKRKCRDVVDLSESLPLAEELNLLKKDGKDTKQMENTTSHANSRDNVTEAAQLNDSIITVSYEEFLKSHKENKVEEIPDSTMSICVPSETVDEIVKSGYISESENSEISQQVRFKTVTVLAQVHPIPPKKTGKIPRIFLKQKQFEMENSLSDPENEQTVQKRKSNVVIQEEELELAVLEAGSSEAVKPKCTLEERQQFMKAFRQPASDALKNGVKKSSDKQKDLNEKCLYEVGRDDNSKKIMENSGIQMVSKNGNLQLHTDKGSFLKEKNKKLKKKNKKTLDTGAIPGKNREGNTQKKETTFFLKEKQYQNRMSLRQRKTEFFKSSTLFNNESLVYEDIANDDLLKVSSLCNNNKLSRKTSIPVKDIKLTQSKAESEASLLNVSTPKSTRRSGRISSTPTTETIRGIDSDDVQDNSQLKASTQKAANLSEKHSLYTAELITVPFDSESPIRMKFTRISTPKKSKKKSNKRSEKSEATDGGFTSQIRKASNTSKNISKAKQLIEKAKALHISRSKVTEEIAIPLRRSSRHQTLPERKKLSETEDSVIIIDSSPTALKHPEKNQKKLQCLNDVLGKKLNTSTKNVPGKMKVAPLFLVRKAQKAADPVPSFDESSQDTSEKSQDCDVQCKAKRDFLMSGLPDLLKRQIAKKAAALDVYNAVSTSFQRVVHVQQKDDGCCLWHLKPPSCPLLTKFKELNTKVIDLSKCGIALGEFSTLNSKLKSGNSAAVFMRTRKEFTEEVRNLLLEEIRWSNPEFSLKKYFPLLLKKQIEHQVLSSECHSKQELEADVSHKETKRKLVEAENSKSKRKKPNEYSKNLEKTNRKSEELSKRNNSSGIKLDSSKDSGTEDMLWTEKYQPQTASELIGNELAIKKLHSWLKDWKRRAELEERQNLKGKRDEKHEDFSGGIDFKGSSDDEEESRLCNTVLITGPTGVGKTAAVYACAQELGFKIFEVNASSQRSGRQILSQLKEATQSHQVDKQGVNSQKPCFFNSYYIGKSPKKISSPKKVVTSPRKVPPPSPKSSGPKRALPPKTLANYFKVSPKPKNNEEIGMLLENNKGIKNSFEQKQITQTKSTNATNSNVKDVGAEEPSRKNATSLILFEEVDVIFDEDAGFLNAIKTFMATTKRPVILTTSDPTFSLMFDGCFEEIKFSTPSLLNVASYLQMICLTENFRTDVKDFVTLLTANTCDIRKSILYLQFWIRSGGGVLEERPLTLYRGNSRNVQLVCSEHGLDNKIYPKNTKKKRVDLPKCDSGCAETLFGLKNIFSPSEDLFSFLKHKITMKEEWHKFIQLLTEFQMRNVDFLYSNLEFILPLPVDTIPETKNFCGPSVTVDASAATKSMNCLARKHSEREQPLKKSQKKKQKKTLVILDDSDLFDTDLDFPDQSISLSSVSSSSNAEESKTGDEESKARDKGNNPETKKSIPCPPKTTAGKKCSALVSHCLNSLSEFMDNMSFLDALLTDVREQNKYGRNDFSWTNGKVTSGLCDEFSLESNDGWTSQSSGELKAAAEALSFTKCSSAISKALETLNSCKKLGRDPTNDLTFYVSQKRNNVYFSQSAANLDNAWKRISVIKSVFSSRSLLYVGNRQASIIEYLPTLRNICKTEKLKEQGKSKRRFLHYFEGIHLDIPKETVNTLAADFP
# Guanine nucleotide-binding protein G(i) subunit alpha-1 (Homo sapiens), sequence (P63096 whole entry, looked up): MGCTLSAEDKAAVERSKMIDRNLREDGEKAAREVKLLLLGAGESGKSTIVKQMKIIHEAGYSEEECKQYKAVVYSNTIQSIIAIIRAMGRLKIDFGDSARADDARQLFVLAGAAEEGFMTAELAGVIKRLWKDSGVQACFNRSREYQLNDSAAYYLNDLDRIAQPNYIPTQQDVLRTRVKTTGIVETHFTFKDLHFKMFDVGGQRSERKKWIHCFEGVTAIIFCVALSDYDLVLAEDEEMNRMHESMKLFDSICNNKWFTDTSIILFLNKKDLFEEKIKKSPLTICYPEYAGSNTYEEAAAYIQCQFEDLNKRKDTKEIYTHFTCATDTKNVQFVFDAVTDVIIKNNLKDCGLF
# Arylsulfatase A (Homo sapiens), sequence (P15289 whole entry, looked up): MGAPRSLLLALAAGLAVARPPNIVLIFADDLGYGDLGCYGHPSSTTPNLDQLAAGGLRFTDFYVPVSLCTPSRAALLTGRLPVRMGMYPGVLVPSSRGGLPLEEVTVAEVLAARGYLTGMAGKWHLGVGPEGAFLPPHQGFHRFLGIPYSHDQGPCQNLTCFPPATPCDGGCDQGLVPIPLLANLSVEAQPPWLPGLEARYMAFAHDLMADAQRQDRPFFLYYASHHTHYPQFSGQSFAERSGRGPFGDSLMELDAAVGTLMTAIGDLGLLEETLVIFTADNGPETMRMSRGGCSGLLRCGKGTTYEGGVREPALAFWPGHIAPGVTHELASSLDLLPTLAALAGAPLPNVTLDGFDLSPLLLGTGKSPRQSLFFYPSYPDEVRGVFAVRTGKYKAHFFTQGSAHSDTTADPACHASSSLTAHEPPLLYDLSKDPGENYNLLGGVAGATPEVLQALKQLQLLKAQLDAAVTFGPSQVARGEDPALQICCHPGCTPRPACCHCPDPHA
# DNA dC->dU-editing enzyme APOBEC-3G (Homo sapiens), sequence (Q9HC16 whole entry, looked up): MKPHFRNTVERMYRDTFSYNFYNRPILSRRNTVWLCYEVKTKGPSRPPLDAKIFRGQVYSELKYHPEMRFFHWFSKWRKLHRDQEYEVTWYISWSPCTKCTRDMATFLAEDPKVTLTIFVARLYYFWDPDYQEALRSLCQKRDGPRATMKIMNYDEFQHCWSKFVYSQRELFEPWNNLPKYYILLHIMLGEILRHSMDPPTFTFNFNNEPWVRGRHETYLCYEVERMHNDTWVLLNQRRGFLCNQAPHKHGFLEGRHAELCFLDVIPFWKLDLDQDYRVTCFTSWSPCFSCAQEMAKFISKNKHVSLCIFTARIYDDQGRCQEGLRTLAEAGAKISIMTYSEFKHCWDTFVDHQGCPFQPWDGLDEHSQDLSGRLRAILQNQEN
# Phospholipid hydroperoxide glutathione peroxidase GPX4 (Homo sapiens), sequence (P36969 whole entry, looked up): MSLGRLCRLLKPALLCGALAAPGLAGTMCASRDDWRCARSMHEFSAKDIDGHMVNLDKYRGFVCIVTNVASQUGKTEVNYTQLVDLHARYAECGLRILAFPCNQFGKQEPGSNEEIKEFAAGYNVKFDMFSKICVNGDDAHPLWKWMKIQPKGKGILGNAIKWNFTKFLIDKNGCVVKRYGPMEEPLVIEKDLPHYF
structure (smiles),measurement,setting,value
CN1C[C@H](C(=O)N[C@]2(C)O[C@@]3(O)C4CCCN4C(=O)[C@H](Cc4ccccc4)N3C2=O)C[C@@H]2c3cccc4[nH]cc(c34)C[C@H]21 (some centres undefined),Potency,[1],4.47 µM (active)
COc1cc2c(cc1O)C[C@H]1c3c(cc(OC)c(O)c3-2)CCN1C,outcome,[2],inactive
S=C(S)N1CCCC1,Potency,[3],3.98 µM (active)
same,Potency,[4],2.61 µM (active)
same,Potency,[5],2.93 µM (active)
same,Potency,[6],4.65 µM (active)
same,Potency,[7],inactive
same,outcome,[8],inactive
COc1cc(OC)c(/C=C2/C(=O)Nc3ccccc32)c(OC)c1,Potency,[9],16.4 µM (active)
same,outcome,[10],inactive
CN1[C@@H]2CC(O)C[C@H]1[C@@H]1O[C@@H]12 (some centres undefined),Potency,[11],inactive
C#CCN(C)[C@@H](C)Cc1ccccc1,outcome,[12],inactive
same,Potency,[13],inactive
same,Potency,[14],inactive
same,Potency,[15],inactive
same,Potency,7G8,inactive
same,Potency,ICS,inactive
same,Potency,W2,inactive
CC(C)CN1CC[C@@]2(CCCN(C(=O)Oc3ccccc3)C2)C1,activation,[16],-4.64%
C/C=C1\C[N@@+]2(C)CC[C@@]34C(=C(C=O)[C@H]1C[C@H]32)Nc1ccccc14,Potency,[17],inactive
C[C@@]12CC[C@H]3[C@@H](CC[C@@H]4C[C@H]5S[C@H]5C[C@]43C)[C@H]1CC[C@H]2O,activation,[16],1.68%
same,Potency,[17],inactive
same,Potency,[14],inactive
same,Potency,[15],inactive
